Compound activity (PubChem BioAssay)
Only some compounds are listed: those with a hit (about 21% of all), similar ones and a draw of the others.
Pf growth 48h – inhibits P. falciparum growth in the first generation, 48 h. AID 504832. hit rate 5.9% among 310,000. P. falciparum luciferase growth in erythrocytes, 48 h. Potency, µM (top dose mostly 28.7 µM), hits mostly inhibitors
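Cell-based growth assay: transgenic P. falciparum expressing firefly luciferase, cultured in red cells within RPMI 1640 containing 0.5% w/v Albumax, 24 mM bicarbonate and gentamycin. A drop in luciferase activity indicates inhibition.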
Cycloheximide cs – counter-screen hit for Shiga toxin inhibitors, cycloheximide | AID 2314 | hit rate 12% among 300,000 | max response, % | cell reporter, cycloheximide protein synthesis inhibition counterscreen; in the data active means max response mostly above about 13%, no sharp cut-off; inactive means mostly below about 14%; further: read at 38.3 µM for the half of the compounds with a filed dose
Pf growth 96h – inhibits malaria parasite growth, 96 h; P. falciparum luciferase reporter growth, 96 h; Potency, µM (series often up to 28.7 µM), most hits filed as inhibitors; hit rate 6.9% among 320,000; AID 504834
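P. falciparum expressing integrated firefly luciferase grown in erythrocytes (2% hematocrit, 0.05% parasitemia final) with compounds for 96 hours at 37 C, 5% CO2. Growth inhibition read as loss of luminescence after adding luciferase detection reagent.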
Shiga toxin inh – blocks Shiga toxin action in Vero cells; Vero cells, Shiga toxin protein synthesis inhibition reporter; inhibition, % at 38.7 µM; hit rate 9.2% among 290,000; AID 2315; in the data active means inhibition mostly above about 28%, no sharp cut-off; inactive means mostly below about 43%
Each line names hits and unclear results; the compound was inactive in the other large screens. Unless noted, the call rests on the fitted dose curve; in most records, active means well fitted inhibition curve with a large enough effect; inconclusive means small, poorly fitted or top-dose-only effect, or another doubt; inactive means no such curve, though single readings can be large or run the other way.

CN(C)S(=O)(=O)c1ccc(Cl)c(NC(=O)CN2CCN(Cc3ccc4c(c3)OCO4)CC2)c1	Pf growth 48h inconclusive
CN1CCN(c2ccc(-c3ccnn3C(=O)Nc3cccc(C(F)(F)F)c3)cc2)CC1	Cycloheximide cs 43.2
CCOc1ccc(Nc2nc(Cc3nnc(SCC(=O)c4ccc(C)c(C)c4)o3)cs2)cc1	Cycloheximide cs 21 (no result: Pf growth 96h)
COc1ccc(NC2=C(Cl)C(=O)N(c3ccccc3)C2=O)c(OC)c1	Pf growth 96h inconclusive
CCOC(=O)NC(=O)/C(C#N)=C\Nc1sccc1C(=O)OC	none
CCOC(=O)[C@H]1[C@H]2COc3ccc(C)cc3[C@@H]2N2C(=O)c3cc(F)c(F)cc3NC(=O)[C@@]12C	Pf growth 48h 12µM, Pf growth 96h inconclusive (no result: Cycloheximide cs, Shiga toxin inh)
C=CCNC(=O)c1ccc(CN2CCC(Cc3ccccc3)CC2)cc1	Pf growth 48h 10µM
Cc1csc(-c2cnn(-c3ccccc3)c2NC(=O)c2ccc(C(F)(F)F)cc2)n1	none (no result: Pf growth 48h)
COc1ccc(C(=O)c2coc3c2C(=O)C(=O)c2ccccc2-3)cc1	Cycloheximide cs 33, Pf growth 96h inconclusive, Shiga toxin inh 76
CC(=O)c1ccc(N(CC(=O)NC2CCCC2)C(=O)CNC(=O)c2ccco2)cc1	none
CCSc1nnc(-c2cccnc2)n1-c1ccc(C)c(Cl)c1	Pf growth 96h 4.7µM (no result: Pf growth 48h)
COc1ccc(-c2nnc(SCC(=O)NC3CCCCC3)n2N)cc1	none (no result: Cycloheximide cs, Shiga toxin inh)
CCOC(=O)N1CCN(C(=O)Cc2ccc(-n3c(=O)[nH]c4ccccc4c3=O)cc2)CC1	Pf growth 96h 9.28µM
CC12CCC(C(=O)N3CCC(Cc4ccccc4)CC3)(C(=O)C1=O)C2(C)C (configuration not stated)	none
COc1ccc(-c2cc(CNS(=O)(=O)c3ccc(F)cc3)on2)cc1	Pf growth 48h inconclusive
CN(C)CCCNC(=O)/C(=C\c1ccc(-c2ccc(Br)cc2)o1)NC(=O)c1ccccc1	Pf growth 48h 10.4µM, Pf growth 96h inconclusive
Cc1cccc(Nc2nc(N)nc(CSC(=S)N3CCOCC3)n2)c1	none
CC1CCc2sc(C(=O)OCC(=O)NCc3ccc(F)cc3)cc2C1 (configuration not stated)	none
O=C(Nc1ccc(F)cc1F)NC1CCCCCCC1	Cycloheximide cs 37, Shiga toxin inh 96
COc1ccccc1C(=O)Nc1ccc2nc3n(c(=O)c2c1)CCCC3	Pf growth 48h inconclusive, Pf growth 96h 0.52µM
CCC(Cc1ccccc1)NC(=O)C1CCN(c2nn3c(=O)cc(C)nc3s2)CC1 (configuration not stated)	Pf growth 96h 10.4µM
Oc1ccccc1C1NN=C(c2ccccc2)S1 (configuration not stated)	Cycloheximide cs 33, Pf growth 96h inconclusive, Shiga toxin inh 56
CCN(CC)S(=O)(=O)c1ccc(N2CCCC2)c(NC(=O)Cc2ccc(OC)cc2)c1	Pf growth 48h inconclusive, Pf growth 96h inconclusive
C[C@@H]1C[C@@H]([C@@H](C)CC2CC(=O)NC(=O)C2)C(=O)[C@@H](C)C1	none (no result: Pf growth 48h, Pf growth 96h)
O=[N+]([O-])c1cnn(-c2nc(-c3ccco3)cc(C(F)(F)F)n2)c1	Pf growth 96h 11.7µM
CN1CCN(C(=O)c2ccc(Cl)c(S(=O)(=O)N3CCCCC3)c2)CC1	Pf growth 48h inconclusive
Cc1ccc(CNC(=O)CCc2nnc3ccc(N4CCC5(CC4)OCCO5)nn23)cc1	none
Fc1ccc(-n2c(Cc3ccccc3)nnc2SCc2nc(-c3cccs3)no2)cc1	Pf growth 48h 10.4µM
CCOC(=O)c1c(C)n(Cc2ccc(F)cc2)c2ccc(O)cc12	Pf growth 48h inconclusive
Cc1ccc(N2CC(C(=O)Nc3ccc4c(c3)OCCO4)CC2=O)cc1 (configuration not stated)	Cycloheximide cs 20, Pf growth 96h inconclusive, Shiga toxin inh 44
N#Cc1ccsc1NC(=O)CN1CCN(S(=O)(=O)c2ccc3ccccc3c2)CC1	Pf growth 48h inconclusive
COc1cccc(C(=O)Nc2cc(C(=O)NCc3ccc(C)cc3)ccc2N2CCC3(CC2)CC(c2ccccc2)=NO3)c1	Pf growth 48h inconclusive, Pf growth 96h 1.3µM
CC(C)(C)C(=O)O/N=C(\N)c1ccc([N+](=O)[O-])s1	Pf growth 48h inconclusive, Cycloheximide cs 24, Pf growth 96h inconclusive
Cc1ccc(NC(=S)NNC(=O)c2nn(C)cc2Cl)cc1	Cycloheximide cs 19.3
COc1cc(Cl)c(C)cc1NC(=O)COc1ccc(C)nc1[N+](=O)[O-]	none (no result: Cycloheximide cs, Shiga toxin inh)
